# Data taken from PubChem BioAssay AID1626 (SRMLSC, 2009).
# Among all 220,000 compounds or so, about 2,000 (0.91%) were called active. Another 2% or so got no clear call; they are omitted. A selection follows. Potency and affinity values are given separately. A number with no mark means an inactive call. No stated cut-off is given here; in the data, inconclusive means inhibition above about 80% without an active follow-up result; inactive means below that; test concentration not stated here.
# Experiment: M. tuberculosis H37Rv growth inhibitors, H37Rv strain (AID 1626);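 further: bacteria incubated seven days before Alamar blue readout; 0% = bacteria only wells and 100% = bacteria with antibiotic wells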
# Conditions: stronger effect = higher value, concentration not given here
row,Compound,inhibition [%]
1,COc1ccc(CNC(=O)COC(=O)/C=C/c2ccc(Cl)cc2)cc1,2.04
2,COc1ccc(-c2nc(N)n(C(=O)c3ccccc3)n2)cc1,6.59
3,O=C(NC1CCCCCC1)c1ccc(=O)n(Cc2ccccc2)n1,-0.36
4,CC(C)COC(=O)c1ccccc1C(=O)OCC(C)C,-10
5,COC(=O)c1ccc2c(c1O)C(=O)c1ccccc1C2=O,1.91
6,CCOC(=O)c1c(C)oc2c1c(CN1CCN(CCO)CC1)c(O)c1ccccc12,3.65
7,O=C(CN1CC=C(c2ccccc2)CC1)NC(=O)NCc1ccco1,-3.79
8,Cc1ccc(OCC(O)CN2CCN(CC(O)COc3ccc(C)cc3)CC2)cc1 (centres undefined),2.23
9,Cc1ccc(OCC(O)Cn2c3ccccc3c3ccccc32)cc1 (centres undefined),72.7
10,COc1ccc(-c2cc3ccccc3n2CC(O)CN2CCCCC2)cc1 (centres undefined),3
11,O=C(c1ccco1)N1CCN(CC(O)Cn2c3ccccc3c3ccccc32)CC1 (centres undefined),1.44
12,OC(CN1CCN(c2ccccc2)CC1)Cn1c2ccccc2c2ccccc21 (centres undefined),11.9
13,CCOc1ccc(CN2CCN(C(=O)c3ccccc3)CC2)cc1,0.42
14,COc1ccc(-c2cc3ccccc3n2CC(O)CN2CCN(CCO)CC2)cc1 (centres undefined),4.8
15,OC(COc1ccccc1)Cn1c2ccccc2c2ccccc21 (centres undefined),41.6
16,O=C(N/N=C/c1c(Cl)cccc1Cl)c1ccccc1F,65.5
17,O=C(CNc1ccccc1)NN=C1CCCC1,-7.1
18,COc1cccc(CNC(=O)CCC2CCCN(C(=O)c3cscn3)C2)c1 (centres undefined),-1.29
19,CCOC(=O)N1CCN(C(=O)Nc2ccc(NC(=O)N3CCN(C(=O)OCC)CC3)cc2)CC1,-0.49
20,COc1ccccc1/C=C/C(=O)N1CCOCC1,-12.7
21,O=C(NCCCN1CCOCC1)/C(=C/c1ccc(F)cc1)NC(=O)c1ccccc1,-5.09
22,CC1(C)NC(=O)N(CC(=O)Nc2cc(S(=O)(=O)N3CCOCC3)ccc2N2CCOCC2)C1=O,0.65
23,C=CCNC(=O)NC(=O)COC(=O)[C@H](C)NS(=O)(=O)c1c(C)c(C)cc(C)c1C,0.16
24,COC(=O)c1ccc(Cn2cnc3c(cnn3-c3ccc(C)c(C)c3)c2=O)o1,-9.12

row,Compound,inhibition [%]
1,COc1ccc2c(c1)CCCN2C(N)=O,-8.08
2,C=CCn1c(SCc2csc(-c3ccc(Cl)cc3)n2)nnc1-c1ccccc1OC,7.93
3,C=CCn1c(SCC(=O)c2ccc(O)c(O)c2)nnc1-c1ccccc1OC,-2
4,COc1cc(NS(=O)(=O)c2ccc(NC(=O)NC3CCCCC3)cc2)nc(OC)n1,-5.16
5,Cc1cccc(C(=O)N2CCC(=O)N(C(COCc3cccc(Cl)c3)Cc3ccccc3)CC2)c1 (centres undefined),-0.5
6,O=C(CCN1C(=O)C2CCCCC2C1=O)Nc1nc(-c2ccccc2)cs1 (centres undefined),6.05
7,O=C(CCN1C(=O)C2CCCCC2C1=O)Nc1ccc(F)c(F)c1F (centres undefined),-4.84
8,CCOC(=O)C1(CC2CCCCO2)CCN(C(=O)NCc2ccccc2)CC1 (centres undefined),4.64
9,COc1ccc(-c2cc(C(F)(F)F)nc(N3CCOCC3)n2)cc1,-0.92
10,c1ccc(-c2cnc(-c3ccccc3)nc2)cc1,-5.94
11,Nc1c(Cl)nc(-c2ccccc2)nc1Cl,0.39
12,O=C(CCN1C(=O)C2C3C=CC(C3)C2C1=O)Nc1nccs1 (centres undefined),-5.43
13,O=C1CNC(=S)N1CCc1ccc(Cl)cc1,-6.23
14,CCc1ccccc1NC(=O)CN(C)C(=O)CSc1nn(-c2ccc(F)cc2)c(=S)s1,-11.2
15,COc1ccc(-c2nc(C(F)(F)F)c(OC)o2)cc1OC,-0.95
16,O=C(Nc1ccc(F)cc1)N1CCN(C/C=C/c2ccccc2)CC1,-13
17,O=C(C1CCN(Cc2ccc(F)cc2)CC1)N1CCN(C/C=C/c2ccccc2)CC1,5.92
18,COCCNC(=O)CN(C)S(=O)(=O)c1ccc(Br)cc1,-4.89
19,CCc1cc(C(=O)c2ccc(C)cc2)c(NC(=O)CCl)s1,76.6
20,Cc1cc(C(=O)c2ccc(Cl)cc2)c(NC(=O)CCl)s1,73.2
21,COc1ccc(OC)c(C(=O)CSc2nnc(-c3ccc(OC)c(OC)c3)o2)c1,-6.09
22,COc1ccc(-c2nnc(SCC(=O)N3CCOCC3)o2)cc1OC,-5.9
23,COc1ccc(-c2nnc(SCC(=O)N3CCCC3)o2)cc1OC,-0.93
24,O=C(CSc1nnc(-c2cccnc2)o1)OC1CCCCC1,-4.83

row,Compound,inhibition [%]
1,O=C(CSc1nnc(-c2cccs2)o1)N1CCCCC1,1.5
2,O=C(CSc1nnc(-c2cccs2)o1)OCc1ccccc1,-0.9
3,COc1ccc(-c2nnc(SCC(=O)N3CCCCC3)o2)cc1OC,5
4,COc1cc(-c2nnc(SCC(=O)c3ccc(C)cc3)o2)cc(OC)c1OC,2.03
5,C=CCn1nnnc1-c1cc(Cl)cc(Cl)c1,2.4
6,CCCn1nc(C(=O)OCC(=O)c2c(N)n(C)c(=O)n(C)c2=O)c2ccccc2c1=O,5.18
7,N#Cc1c(/N=C/c2cccnc2)sc2c1CCCC2,2.15
8,O=C(CN1C(=O)c2ccccc2C1=O)Nc1cccc2cccnc12,7.46
9,CC1=CC(C)(C)N(C(=O)CSc2nncn2C)c2ccccc21,4.36
10,C=CCN(CC=C)S(=O)(=O)c1ccc(NC(=S)NC(=O)/C=C/c2cccc3ccccc23)cc1,2.67
11,CC(C)(C)OC(=O)NNC(=S)NCc1ccc(Cl)cc1,-13
12,CCc1ccc2[nH]c(=O)c(CN(Cc3ccccc3OC)C(=O)Nc3ccccc3OC)cc2c1,7.78
13,CC1CCN(C(=O)CSc2nnc(-c3cccnc3)n2C2CCCCC2)CC1,-2.09
14,COc1cc(-c2cc(C(=O)Nc3ccc(S(=O)(=O)Nc4ncccn4)cc3)c3ccccc3n2)cc(OC)c1OC,40.2
15,Cc1cc(C)cc(OCc2nnc(SCC(=O)N3CCN(c4ccccc4)CC3)o2)c1,-4.78
16,Cc1cccc(C(=O)c2c(N)sc3c2CCC(C)C3)c1 (centres undefined),5.18
17,CCOc1ccc(S(=O)(=O)NCCN2CCOCC2)c2ccccc12,-4.29
18,CCOC(=O)C1(CC2CCCCO2)CCN(C(=O)Nc2ccccc2SC)CC1 (centres undefined),6.6
19,CCC(=O)N1CCN(c2c(Cl)cccc2[N+](=O)[O-])CC1,4.63
20,CCCCN(CC)CCCNC(=S)Nc1ccc2nc3n(c(=O)c2c1)CCCCC3,-5.11
21,O=C(COC(=O)c1n[nH]c2ccccc12)Nc1ccccc1,-10.9
22,O=C(NCCN1CCOCC1)c1ccc(Cl)cc1[N+](=O)[O-],-10.2
23,O=C(NCCN1CCOCC1)c1ccccc1[N+](=O)[O-],1.9
24,O=C(NCCCN1CCOCC1)c1cc(Cl)ccc1[N+](=O)[O-],-3.28

row,Compound,inhibition [%]
1,O=C(NCCCN1CCOCC1)c1ccc(Cl)cc1[N+](=O)[O-],-0.73
2,COc1ccc(CNC(=O)COC(=O)c2n[nH]c3ccccc23)cc1,10.8
3,Cc1ccc(SC[C@H](CC(C)C)N2CCN(CCc3ccccc3)CCC2=O)cc1,16.3
4,CCOc1ccccc1-c1n[nH]c(=S)o1,6.98
5,COCCOC(=O)C1=C(C)NC(=O)NC1c1c(Cl)nc2c(C)cccn2c1=O (centres undefined),-7.69
6,Cc1noc(C)c1S(=O)(=O)N1CCCC(C(=O)c2cccc(OC(C)C)c2)C1 (centres undefined),0
7,Cc1nc2cc(C(=O)OCC(=O)NC3CCS(=O)(=O)C3)ccc2n1-c1ccccc1 (centres undefined),-9.28
8,Cc1nc2cc(C(=O)OCC(=O)NC(C)C(C)C)ccc2n1-c1ccccc1 (centres undefined),-6.92
9,CCCOc1ccc(/C(O)=C2/C(=O)C(=O)N(CCCOC)C2c2ccncc2)cc1 (centres undefined),-0.21
10,COCCCNS(=O)(=O)c1ccc2c(c1)OCCO2,-7.88
11,CC(C)c1nc2sc3ccccc3c(=O)c2c(=O)n1Cc1ccccc1,-7.18
12,COc1ccc(C#Cc2c(-c3ccsc3)oc3ccc(-c4cc(OC)c(OC)c(OC)c4)cc23)cc1,0.45
13,COc1ccc(-c2oc3ccc(N4CCOCC4)cc3c2C#CC2(O)CCCCC2)cc1,89.2
14,Nc1ccc(C#Cc2c(-c3ccsc3)oc3ccc(N4CCOCC4)cc23)cc1,61.1
15,COc1ccc(-c2ccc3oc(-c4ccc(OC)cc4)c(C#CC4(O)CCCCC4)c3c2)cc1,18.4
16,CCOc1ccc(C(c2c(NC(=O)c3ccccc3)sc(C)c2C)N2CCN(C)CC2)cc1 (centres undefined),17.1
17,c1ccc(C(c2ccccc2)N2CCN(C(c3ccccn3)c3nnnn3C3CCCC3)CC2)cc1 (centres undefined),6.45
18,COc1cc(OC)c2c(=O)cc(-c3cccnc3)oc2c1,-11.6
19,CSc1sc(-c2n[nH]c(=S)n2C)c2c1C=CCC2,5.83
20,COC(=O)c1c(NC(=O)c2ccccc2)sc(C(N)=O)c1C,-3.85
21,COC(=O)c1c(NC(=O)c2ccccc2)sc(Cc2ccccc2)c1C,-9.2
22,CC(O)CCC(=O)NNC1CC(=O)N(c2ccccc2)C1=O (centres undefined),-8.86
